About 8,800 targets were measured; listed, in parts, are those with a hit and a random draw of the rest. About 0.5% of all pairs of compound and target were hits. Values without a mark were called inactive.
How the values were obtained:
Assay in all cases: log2 fold change, soluble protein after heating vs DMSO (PISA); higher = thermal stabilisation; K562 lysate, 10 uM; active = over 0.2 and 3.5 SD of the protein, either way, in both replicates (recomputed)
[1] = compound: C1=CC=C(C=C1)[C@H](COC2=CC3=C(C=C2)NC(=O)N3)NC(=O)C4=CC=CN(C4=O)CC5=CC(=C(C=C5)F)F
Procedure, shortened: (§1)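 Thermal stability, expressed as log-two fold change relative to solvent controls, is given from duplicates. Crude K562 extract in PBS pH 7.4 with 1 mM MgCl2, at 1 mg/mL protein, was treated with 10 μM compound for 30 min and heated in aliquots for 3 min across 48°C-58°C. After pooling, adjustment to 0.5% NP-40 at 4°C and centrifugation at 21,000xg for 90 min, supernatant protein was measured by TMTpro 16plex LC-MS/MS with channel sums equalised.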

[2] = compound: CC1=C(SC2=C1C(=N[C@H](C3=NN=C(N32)C)CC(=O)N)C4=CC=C(C=C4)Cl)C
Procedure, shortened: as §1

[3] = compound: CC1=C2C(=CC=C1)N=C(N(C2=O)C3=CC=CC=C3C)CN4C=NC5=C(N=CN=C54)N
Procedure, shortened: as §1

[4] = compound: c1ccc([C@@H]2C[C@H]2NC2CCNCC2)cc1
Procedure, shortened: as §1

[5] = compound: Cc1sc2c(c1C)C(c1ccc(Cl)cc1)=N[C@@H](CC(=O)OC(C)(C)C)c1nnc(C)n1-2
Procedure, shortened: as §1

Sequence of UniProt O95718 (O95718 whole entry, looked up): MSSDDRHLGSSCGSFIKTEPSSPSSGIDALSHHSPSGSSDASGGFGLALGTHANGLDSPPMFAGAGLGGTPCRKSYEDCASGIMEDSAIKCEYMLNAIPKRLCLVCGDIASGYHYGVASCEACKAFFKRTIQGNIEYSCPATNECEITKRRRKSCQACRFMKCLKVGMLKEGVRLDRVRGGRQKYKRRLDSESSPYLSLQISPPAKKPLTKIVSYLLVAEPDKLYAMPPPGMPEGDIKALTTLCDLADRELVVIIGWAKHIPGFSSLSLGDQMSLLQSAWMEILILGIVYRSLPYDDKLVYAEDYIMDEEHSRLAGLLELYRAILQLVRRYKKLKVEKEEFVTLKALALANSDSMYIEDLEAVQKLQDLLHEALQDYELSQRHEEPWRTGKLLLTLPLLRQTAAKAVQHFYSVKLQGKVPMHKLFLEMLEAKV
Sequence of UniProt Q9UKR5 (Q9UKR5 whole entry, looked up): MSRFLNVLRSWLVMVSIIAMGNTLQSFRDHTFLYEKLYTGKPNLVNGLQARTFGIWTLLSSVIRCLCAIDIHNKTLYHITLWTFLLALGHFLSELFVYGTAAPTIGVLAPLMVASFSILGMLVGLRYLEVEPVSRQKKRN
Sequence of UniProt Q5HYJ3 (Q5HYJ3 whole entry, looked up): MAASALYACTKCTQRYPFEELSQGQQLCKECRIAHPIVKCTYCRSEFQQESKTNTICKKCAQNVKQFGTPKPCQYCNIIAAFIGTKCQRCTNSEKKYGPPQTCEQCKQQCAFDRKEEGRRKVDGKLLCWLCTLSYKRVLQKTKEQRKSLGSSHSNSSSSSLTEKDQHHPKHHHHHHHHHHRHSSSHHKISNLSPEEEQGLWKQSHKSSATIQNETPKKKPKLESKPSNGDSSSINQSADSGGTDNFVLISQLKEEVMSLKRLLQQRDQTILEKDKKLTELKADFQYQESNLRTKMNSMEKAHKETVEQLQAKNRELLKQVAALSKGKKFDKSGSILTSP
Sequence of UniProt P0C2W1 (P0C2W1 whole entry, looked up): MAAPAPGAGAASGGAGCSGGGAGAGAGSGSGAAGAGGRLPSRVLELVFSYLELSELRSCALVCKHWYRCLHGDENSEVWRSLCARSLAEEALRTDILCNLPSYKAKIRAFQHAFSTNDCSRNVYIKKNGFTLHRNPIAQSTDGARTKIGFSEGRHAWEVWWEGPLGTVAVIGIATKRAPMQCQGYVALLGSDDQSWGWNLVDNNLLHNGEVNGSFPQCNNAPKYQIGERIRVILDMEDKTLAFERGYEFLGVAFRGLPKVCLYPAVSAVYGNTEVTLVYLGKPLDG
Sequence of UniProt Q9NZC3 (Q9NZC3 whole entry, looked up): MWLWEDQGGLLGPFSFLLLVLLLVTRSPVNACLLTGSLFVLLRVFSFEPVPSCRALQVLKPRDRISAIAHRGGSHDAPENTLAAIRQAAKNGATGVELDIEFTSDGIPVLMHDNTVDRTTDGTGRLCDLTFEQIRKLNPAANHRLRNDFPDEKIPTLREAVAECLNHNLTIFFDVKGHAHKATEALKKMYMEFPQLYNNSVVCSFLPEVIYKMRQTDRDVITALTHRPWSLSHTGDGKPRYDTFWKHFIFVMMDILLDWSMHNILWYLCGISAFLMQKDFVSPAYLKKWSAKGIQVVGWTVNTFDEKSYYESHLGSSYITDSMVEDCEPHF
Sequence of UniProt P26378 (P26378 whole entry, looked up): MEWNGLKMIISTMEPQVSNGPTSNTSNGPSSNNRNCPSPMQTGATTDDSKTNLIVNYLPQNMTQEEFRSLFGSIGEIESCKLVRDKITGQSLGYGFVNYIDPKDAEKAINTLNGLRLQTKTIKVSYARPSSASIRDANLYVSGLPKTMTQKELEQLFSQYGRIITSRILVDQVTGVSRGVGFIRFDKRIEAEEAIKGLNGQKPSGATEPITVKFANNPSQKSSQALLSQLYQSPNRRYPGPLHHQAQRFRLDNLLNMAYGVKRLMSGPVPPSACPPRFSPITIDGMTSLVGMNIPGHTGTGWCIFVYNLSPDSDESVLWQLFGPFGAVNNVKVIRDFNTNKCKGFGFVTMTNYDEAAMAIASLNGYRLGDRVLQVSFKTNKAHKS
Sequence of UniProt Q9H8W3 (Q9H8W3 whole entry, looked up): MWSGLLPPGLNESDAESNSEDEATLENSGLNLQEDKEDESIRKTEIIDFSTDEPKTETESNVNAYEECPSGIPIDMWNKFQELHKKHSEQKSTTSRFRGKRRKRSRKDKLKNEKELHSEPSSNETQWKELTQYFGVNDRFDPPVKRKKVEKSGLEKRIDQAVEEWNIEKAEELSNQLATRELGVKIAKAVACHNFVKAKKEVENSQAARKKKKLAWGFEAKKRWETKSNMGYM
Sequence of UniProt Q9NZJ5 (Q9NZJ5 whole entry, looked up): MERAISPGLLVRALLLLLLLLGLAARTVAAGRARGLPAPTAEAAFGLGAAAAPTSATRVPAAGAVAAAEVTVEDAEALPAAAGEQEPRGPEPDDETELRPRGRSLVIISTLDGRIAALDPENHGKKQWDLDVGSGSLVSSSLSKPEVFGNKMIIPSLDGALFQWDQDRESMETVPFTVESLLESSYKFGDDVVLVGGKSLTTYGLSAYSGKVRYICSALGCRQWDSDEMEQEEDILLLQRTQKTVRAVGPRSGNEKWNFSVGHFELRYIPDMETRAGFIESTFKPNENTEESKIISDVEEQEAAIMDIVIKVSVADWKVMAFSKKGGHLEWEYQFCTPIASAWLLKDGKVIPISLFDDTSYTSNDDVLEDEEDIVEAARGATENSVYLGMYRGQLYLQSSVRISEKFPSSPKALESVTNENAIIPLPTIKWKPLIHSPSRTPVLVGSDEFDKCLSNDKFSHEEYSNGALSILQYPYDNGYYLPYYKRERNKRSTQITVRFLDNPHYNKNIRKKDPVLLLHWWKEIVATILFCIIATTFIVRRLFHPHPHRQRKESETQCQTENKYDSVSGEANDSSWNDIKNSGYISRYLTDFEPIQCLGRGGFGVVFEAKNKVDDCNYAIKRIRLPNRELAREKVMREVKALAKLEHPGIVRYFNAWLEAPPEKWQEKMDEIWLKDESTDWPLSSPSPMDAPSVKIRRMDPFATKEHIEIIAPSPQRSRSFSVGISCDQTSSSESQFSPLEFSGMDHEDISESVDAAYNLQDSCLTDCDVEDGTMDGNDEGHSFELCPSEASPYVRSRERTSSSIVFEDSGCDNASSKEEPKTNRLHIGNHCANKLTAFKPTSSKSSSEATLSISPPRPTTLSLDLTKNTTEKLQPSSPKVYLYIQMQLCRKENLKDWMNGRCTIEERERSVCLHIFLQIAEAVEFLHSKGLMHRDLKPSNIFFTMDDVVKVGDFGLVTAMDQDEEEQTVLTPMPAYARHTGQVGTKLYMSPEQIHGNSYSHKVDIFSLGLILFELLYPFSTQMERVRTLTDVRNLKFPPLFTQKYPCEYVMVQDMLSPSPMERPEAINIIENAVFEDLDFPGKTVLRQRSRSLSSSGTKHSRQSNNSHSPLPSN
Sequence of UniProt Q9Y2H6 (Q9Y2H6 whole entry, looked up): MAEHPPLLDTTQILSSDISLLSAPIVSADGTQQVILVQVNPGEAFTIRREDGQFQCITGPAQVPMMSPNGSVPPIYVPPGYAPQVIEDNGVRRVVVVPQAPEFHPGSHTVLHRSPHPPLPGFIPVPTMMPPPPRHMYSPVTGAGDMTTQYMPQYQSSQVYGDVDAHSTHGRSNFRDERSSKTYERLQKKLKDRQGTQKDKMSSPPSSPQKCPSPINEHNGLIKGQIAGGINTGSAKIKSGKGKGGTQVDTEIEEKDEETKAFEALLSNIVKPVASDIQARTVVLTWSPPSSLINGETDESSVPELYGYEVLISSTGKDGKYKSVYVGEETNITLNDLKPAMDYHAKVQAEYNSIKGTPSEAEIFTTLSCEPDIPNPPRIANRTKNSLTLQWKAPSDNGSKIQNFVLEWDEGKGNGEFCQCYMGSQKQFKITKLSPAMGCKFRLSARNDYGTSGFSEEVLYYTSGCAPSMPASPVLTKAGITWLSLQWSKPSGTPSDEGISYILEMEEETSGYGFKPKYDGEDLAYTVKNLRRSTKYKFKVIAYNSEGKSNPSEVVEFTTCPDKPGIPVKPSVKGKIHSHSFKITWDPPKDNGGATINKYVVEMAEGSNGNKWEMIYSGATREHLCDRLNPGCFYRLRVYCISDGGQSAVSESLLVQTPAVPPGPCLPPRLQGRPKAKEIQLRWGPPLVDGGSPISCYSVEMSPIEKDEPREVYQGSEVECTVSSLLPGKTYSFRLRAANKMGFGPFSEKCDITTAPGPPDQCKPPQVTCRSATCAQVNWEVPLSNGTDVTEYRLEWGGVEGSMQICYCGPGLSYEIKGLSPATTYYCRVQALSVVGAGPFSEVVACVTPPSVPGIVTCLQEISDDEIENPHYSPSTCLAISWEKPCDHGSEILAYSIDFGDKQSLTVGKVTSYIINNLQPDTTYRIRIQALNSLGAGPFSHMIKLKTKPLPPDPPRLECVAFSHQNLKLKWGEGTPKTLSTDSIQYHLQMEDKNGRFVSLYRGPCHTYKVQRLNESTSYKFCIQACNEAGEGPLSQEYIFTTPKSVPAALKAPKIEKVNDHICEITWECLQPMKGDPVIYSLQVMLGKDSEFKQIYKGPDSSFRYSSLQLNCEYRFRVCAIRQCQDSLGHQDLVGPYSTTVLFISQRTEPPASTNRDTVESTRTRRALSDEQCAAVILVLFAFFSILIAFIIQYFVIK

Row | Target | log2 fold change [1] | log2 fold change [2] | log2 fold change [3] | log2 fold change [4] | log2 fold change [5]
1 | GAA (UniProt P10253) | -0.001 | -0.077 | -0.157 | -0.024 | 
2 | ERG28 (UniProt Q9UKR5) | 0.001 | -0.053 |  | 0.277 | -0.08
3 | FBXO45 (UniProt P0C2W1) | -0.079 | -0.177 | -0.004 | 0.053 | 
4 | DYRK1A isoform 2 (UniProt Q13627) | -0.001 | -0.028 |  | -0.339 | 
5 | FNDC3A (UniProt Q9Y2H6) |  |  |  | -0.136 | 
6 | GDE1 (UniProt Q9NZC3) | -0.085 | -0.076 |  | 0.394 | -0.067
7 | ESRRB isoform 1 (UniProt O95718) | -0.147 | 0.109 |  | 0.321 | 
8 | FAM204A (UniProt Q9H8W3) |  |  | -0.102 | -0.035 | 
9 | FAM76B (UniProt Q5HYJ3) |  |  | 0.066 | -0.099 | 0.038
10 | DST isoform 3 (UniProt Q03001) | -0.039 | -0.033 |  | 0.586 | 
11 | EIF2AK3 (UniProt Q9NZJ5) |  |  |  | 0.041 | 0.025
12 | ELAVL4 (UniProt P26378) |  |  | 0.018 | 0.095 | -0.079
13 | EIF3I (UniProt Q5TFK1) |  |  |  | 0.059 | 

From the supplement of paper PMC10849652
